Reference: PubChem BioAssay (Tox21)
Values joined by “and” are separate entries in the source; they are usually repeats but may differ in a detail not shown here. Equal values may be shown once. Records with an inconclusive call do not appear. Active and inactive are the calls of the source. Unless noted, calls follow the shape of the dose curve; as a rule, active = well fitted curve in the direction sought with a large enough effect in the repeat runs; inconclusive = weak or mixed curves; inactive = no such curve, though single readings can be large; an effect the other way counts as inactive or inconclusive.

Columns and labels:
[1] = qHTS assay to identify small molecule agonists of the hypoxia (HIF-1) signaling pathway - cell viability counter screen (AID 1224844; calls by dose curve; also: nearly all actives have a fitted effect of over 50% in size)
Method in brief: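 HRE-bla ME-180 cells, 2,000/well in 0.5% dialyzed FBS medium, treated 17 h at 37C with compounds. Viability read in the same wells as the bla reporter, by CellTiter-Glo luminescence after 30 min at room temperature.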

[2] = qHTS assay to identify small molecule agonists of H2AX (AID 1224845; active = well fitted activation curve with a large enough effect in the signal ratio in the repeat runs, not every such curve was filed as active; the % refers to the signal ratio)
Method in brief: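 Phospho-H2AX Ser139 measured by HTRF (ex 320 nm; em 665 and 620 nm) after 24 hr antibody incubation. Compounds, 15 concentrations, 0.76% DMSO, were applied to CHO-K1 cells for 3hr at 37C before lysis.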

[3] = qHTS assay to identify small molecule agonists of the hypoxia (HIF-1) signaling pathway (AID 1224846; active = well fitted activation curve with a large enough effect in the signal ratio in the repeat runs, not every such curve was filed as active; the % refers to the signal ratio)
Method in brief: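 HRE-bla ME-180 beta-lactamase reporter cells in medium with 0.5% dialyzed FBS, pre-incubated 5 h then exposed to compounds 17 h at 37C, 5% CO2; reporter induction read with CCF4-AM FRET substrate.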

[4] = qHTS assay to identify small molecule agonists of H2AX - cell viability counter screen (AID 1224847; calls by dose curve;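 also: wild-type CHO-K1 cells; top concentration of the series differs between compounds; nearly all actives have a fitted effect of over 30% in size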)
Method in brief: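 For this counter screen, overnight-attached CHO-K1 cells received test compounds (15 concentrations, 0.76% DMSO final); 3 hr later at 37C, CellTiter-Glo reagent was added and luminescence recorded after 30 min at room temperature.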

[5] = qHTS assay to identify small molecule agonists of the estrogen related receptor (ERR) signaling pathway from Tox21 library (AID 1224849; calls by dose curve; also: nearly all actives have a fitted effect of over 15% in size)
Method in brief: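 ERR reporter cells (NTP line) pre-incubated 6 hours at 37 C, then exposed to compounds for 18 hours at 37 C. ONE-Glo luciferase luminescence was read after 30 minutes at room temperature.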

[6] = qHTS RealTime-Glo MT Cell Viability Assay in HepG2 cells - 24 hour (AID 1224867); also: nearly all actives have a fitted effect of over 50% in size
Method in brief: (§1)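 Cells + NanoLuc/prosubstrate dispensed (600 cells/well) → 5 h at 37 C/5% CO2 → compounds in DMSO transferred → 40 h incubation at 37 C, luminescence read at 0, 8, 16, 24, 32, 40 h.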

[7] = qHTS RealTime-Glo MT Cell Viability Assay in HEK293 cells - 32 hour (AID 1224868); also: top concentration of the series differs between compounds; nearly all actives have a fitted effect of over 50% in size
Method in brief: (§2)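 Tox21 10K qHTS, HEK293, 600 cells/well, RealTime-Glo reagent co-dispensed with cells; 5 h preincubation, compound by pintool, 37 C, luminescence at 0–40 h.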

[8] = A CellTox Green Cytotoxicity Assay to monitor cytotoxicity in HEK293 cells - 0 hour (AID 1224869); also: nearly all actives have a fitted effect of over 50% in size
Method in brief: (§3)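 HEK293 cells, 600/well, were preincubated 5 hours and then exposed to compounds at 37 C for up to 40 hours. A cell-impermeant cyanine dye staining dead-cell DNA was read by fluorescence at 0, 8, 16, 24, 32 and 40 h time points.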

[9] = qHTS RealTime-Glo MT Cell Viability Assay in HepG2 cells - 40 hour (AID 1224870); also: nearly all actives have a fitted effect of over 50% in size
Method in brief: (§4)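 Real-time viability: cells seeded at 600 per well together with NanoLuc and cell-permeant prosubstrate, compounds added after 5 h incubation. Luminescence tracked at 0, 8, 16, 24, 32 and 40 h of exposure.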

[10] = A CellTox Green Cytotoxicity Assay to monitor cytotoxicity in HEK293 cells - 40 hour (AID 1224871); also: nearly all actives have a fitted effect of over 45% in size
Method in brief: as §3

[11] = qHTS RealTime-Glo MT Cell Viability Assay in HEK293 cells - 16 hour (AID 1224872)
Method in brief: as §2

[12] = qHTS RealTime-Glo MT Cell Viability Assay in HepG2 cells - 8 hour (AID 1224873); also: nearly all actives have a fitted effect of over 55% in size
Method in brief: as §4

[13] = qHTS RealTime-Glo MT Cell Viability Assay in HEK293 cells - 40 hour (AID 1224874); settings: RealTime-Glo luminescence; max response: stronger effect = lower value; also: nearly all actives have a fitted effect of over 50% in size
Method in brief: (§5)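 600 cells/well were plated with the nonlytic NanoLuc/prosubstrate reagent, pre-incubated 5 h, then given 23 nL of compound in DMSO. Incubation at 37 C for 40 h, with luminescence from viable-cell-reduced substrate read repeatedly from 0 h.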

[14] = A CellTox Green Cytotoxicity Assay to monitor cytotoxicity in HEK293 cells - 24 hour (AID 1224875); also: series mostly up to about 77 µM; nearly all actives have a fitted effect of over 45% in size
Method in brief: as §3

[15] = A CellTox Green Cytotoxicity Assay to monitor cytotoxicity in HepG2 cells - 16 hour (AID 1224876); also: nearly all actives have a fitted effect of over 45% in size
Method in brief: (§6)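 HepG2 cells, 600/well, preincubated 5 h with CellTox Green dye, then exposed to Tox21 compounds in DMSO at 37 C for up to 40 h. Dead-cell DNA fluorescence read at the indicated time point.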

[16] = qHTS RealTime-Glo MT Cell Viability Assay in HepG2 cells - 32 hour (AID 1224877); also: nearly all actives have a fitted effect of over 55% in size
Method in brief: as §1

[17] = A CellTox Green Cytotoxicity Assay to monitor cytotoxicity in HepG2 cells - 24 hour (AID 1224878); also: nearly all actives have a fitted effect of over 45% in size
Method in brief: as §6

[18] = A CellTox Green Cytotoxicity Assay to monitor cytotoxicity in HepG2 cells - 40 hour (AID 1224879); also: nearly all actives have a fitted effect of over 40% in size
Method in brief: as §6

[19] = qHTS RealTime-Glo MT Cell Viability Assay in HEK293 cells - 0 hour (AID 1224880)
Method in brief: as §5

[20] = target: Thyrotropin receptor (Homo sapiens) (UniProt P16473); experiment: qHTS assay to identify small molecule agonists of the thyroid stimulating hormone receptor (TSHR) signaling pathway (AID 1224843; calls by dose curve; also: nearly all actives have a fitted effect of over 45% in size)
Thyrotropin receptor (Homo sapiens), sequence (P16473 whole entry, looked up): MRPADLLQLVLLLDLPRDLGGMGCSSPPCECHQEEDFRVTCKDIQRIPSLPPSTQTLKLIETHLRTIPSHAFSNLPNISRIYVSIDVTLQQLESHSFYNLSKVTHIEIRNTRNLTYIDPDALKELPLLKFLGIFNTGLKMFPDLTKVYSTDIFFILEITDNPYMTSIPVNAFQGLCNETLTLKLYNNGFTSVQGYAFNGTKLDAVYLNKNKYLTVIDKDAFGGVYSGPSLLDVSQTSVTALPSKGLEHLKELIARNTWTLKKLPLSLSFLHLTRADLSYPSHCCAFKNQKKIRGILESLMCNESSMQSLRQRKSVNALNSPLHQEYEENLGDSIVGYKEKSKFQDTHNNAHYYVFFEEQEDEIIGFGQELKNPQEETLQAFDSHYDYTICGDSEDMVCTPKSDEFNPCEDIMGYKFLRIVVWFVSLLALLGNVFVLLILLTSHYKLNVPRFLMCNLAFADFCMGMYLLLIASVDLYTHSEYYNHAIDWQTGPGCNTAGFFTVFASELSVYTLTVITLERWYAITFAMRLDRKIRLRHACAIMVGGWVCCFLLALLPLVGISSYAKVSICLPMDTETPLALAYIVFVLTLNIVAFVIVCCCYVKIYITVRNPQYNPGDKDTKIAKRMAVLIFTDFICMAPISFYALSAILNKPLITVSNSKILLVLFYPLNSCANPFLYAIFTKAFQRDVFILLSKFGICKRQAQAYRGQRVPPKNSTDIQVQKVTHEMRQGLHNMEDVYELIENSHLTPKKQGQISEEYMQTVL
Method in brief: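 HEK293 cells stably bearing the thyrotropin receptor were plated at 800 cells/well and challenged with compound (30 min, RT). Accumulated cAMP was quantified via cAMP-d2 competing for cryptate-tagged antibody.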
% is scaled to controls: 0 for no effect and ±100 for the full control effect.

COc1ccc(OC)cc1
inactive: outcome [1] | outcome [2] | outcome [3] | outcome [4] | outcome [5] | Potency [6] | Potency [7] | outcome [8] | outcome [9] | Potency [10] | Potency [11] | Potency [12] | max response [13] 5.27% and 14.7% | Potency [14] | outcome [15] | outcome [16] | Potency [17] | Potency [18] | outcome [19]

C=CC[N+](C)(C)CC=C
inactive: outcome [1] | outcome [2] | outcome [3] | outcome [4] | Potency [6] | Potency [7] | outcome [8] | outcome [9] | Potency [10] | Potency [11] | Potency [12] | Potency [14] | outcome [15] | outcome [16] | Potency [17] | Potency [18] | outcome [19]

CCCCCCCO
inactive: outcome [20] | outcome [2] | outcome [3] | outcome [4] | Potency [6] | outcome [8] | outcome [9] | Potency [10] | Potency [11] | Potency [12] | max response [13] 10.9% and 3.74% | Potency [14] | outcome [15] | outcome [16] | Potency [17] | Potency [18] | outcome [19]

O=S(=O)(O)c1ccccc1
inactive: outcome [20] | outcome [2] | outcome [3] | outcome [4] | outcome [5] | Potency [6] | outcome [8] | outcome [9] | Potency [10] | Potency [11] | Potency [12] | Potency [14] | outcome [15] | outcome [16] | Potency [17] | Potency [18] | outcome [19]

COc1ccccc1OCC(O)CO (centres undefined)
inactive: outcome [20] | outcome [2] | outcome [4] | Potency [6] | Potency [7] | outcome [8] | outcome [9] | Potency [10] | Potency [11] | Potency [12] | max response [13] 1.4% and 1.84% | Potency [14] | outcome [15] | outcome [16] | Potency [17] | Potency [18] | outcome [19]

OCc1ccccc1
inactive: outcome [1] | outcome [2] | outcome [3] | outcome [4] | outcome [5] | Potency [6] | Potency [7] | outcome [8] | outcome [9] | Potency [10] | Potency [11] | Potency [12] | max response [13] -3.29% and 13.4% | Potency [14] | outcome [15] | outcome [16] | Potency [17] | Potency [18] | outcome [19]

CCOC(=O)c1ccc(N)cc1
inactive: outcome [20] | outcome [2] | outcome [4] | Potency [6] | outcome [9] | Potency [10] | Potency [11] | Potency [12] | max response [13] -17.4% | Potency [14] | outcome [15] | outcome [16] | Potency [17] | Potency [18] | outcome [19]

CC(C)OP(=O)(CP(=O)(OC(C)C)OC(C)C)OC(C)C
inactive: outcome [1] | outcome [2] | outcome [3] | outcome [4] | Potency [6] | Potency [7] | outcome [8] | outcome [9] | Potency [10] | Potency [11] | Potency [12] | max response [13] 4.3% and 0.573% | Potency [14] | outcome [15] | outcome [16] | Potency [17] | Potency [18] | outcome [19]
